The source of these data is PubChem BioAssay (EPA / NIEHS).

Experiment [1] in a line: ATG_GLI_CIS: Attagene CIS-FACTORIAL HepG2 Assay for human Zinc Finger Protein GLI1 (AID 2282945). The following applies: HepG2, Attagene cis-factorial reporter mRNA, GLI element; actives raise or lower the signal. In outline:
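Bidirectional curve fits relative to DMSO, using reporter mRNA levels from RT-PCR plus capillary electrophoresis. Cells were HepG2 transiently carrying cis-regulated reporter constructs, harvested 24 h after dosing.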

The target in experiment [2] is Bile acid receptor (Homo sapiens) (UniProt Q96RI1). The experiment is described as follows: ATG_IR1_CIS: Attagene CIS-FACTORIAL HepG2 Assay for human Nuclear Receptor Subfamily 1 Group H Member 4 (NR1H4), IR1 submotif (AID 2282946). The note with it: IR1 reporter transcription, actives raise or lower the signal. In outline: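 Cells (human HepG2) carry transiently transfected cis-promoter reporter transcription units. Compounds are incubated 24 h, total RNA is reverse-transcribed and amplified, and labelled fragments are resolved by capillary electrophoresis. Curves use DMSO as baseline.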

A short description of experiment [3]: ATG_GRE_CIS: Attagene CIS-FACTORIAL HepG2 Assay for human Glucocorticoid Response Elements (GRE) (AID 2282947). The following applies: HepG2 GRE cis-reporter, Attagene multiplex mRNA; actives raise or lower the signal. In outline: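 Transient MRTU transfection of human HepG2 liver cells; cis-regulated reporters report endogenous factors. 24 h dosing → RNA isolation → RT-PCR → 6-FAM primer extension → HpaI cut → CE fragment analysis. Bidirectional fit, DMSO negative control.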

A short description of experiment [4]: ATG_ISRE_CIS: Attagene CIS-FACTORIAL HepG2 Assay for human Interferon Regulatory Factor 1 (IRF1) binding to an Interferon-Stimulated Response Element (ISRE) (AID 2282948). The following applies: HepG2 ISRE cis-reporter (Attagene), mRNA transcription readout; actives raise or lower the signal. In outline:
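Cell-based cis-reporter assay; HepG2; 24 h exposure; reporter mRNA by RT-PCR plus capillary electrophoresis fluorescence; activity in either direction scored relative to DMSO.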

Experiment [5] is described as follows: ATG_M_32_CIS: Attagene CIS-FACTORIAL HepG2 Assay for M32 Transcription Factor (Internal Marker) (AID 2282949).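 Also: background control marker of the multiplexed CIS panel rather than a real target.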 The note with it: HepG2 Attagene cis-factorial M32 reporter, mRNA; actives raise or lower the signal. In outline: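 Fluorescent capillary electrophoresis peaks of HpaI-digested, FAM-labelled RT-PCR reporter products give the signal. Source: transiently transfected human liver HepG2 cells, 24 h after chemical dosing; bidirectional fitting against DMSO.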

The nature of experiment [6]: ATG_M_06_CIS: Attagene CIS-FACTORIAL HepG2 Assay for M06 Transcription Factor (Internal Marker) (AID 2282950). The following applies: HepG2 Attagene CIS-FACTORIAL M06 internal marker reporter; actives raise or lower the signal. In outline: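 Fluorescence-labelled RT-PCR products from cis-promoter reporter units, cut with HpaI and resolved by capillary electrophoresis, give the signal. Cells are human HepG2, dosed for 24 h. Serves as background control, fitted relative to DMSO.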

For experiment [7], the target named is Hypoxia-inducible factor 1-alpha (Homo sapiens) (UniProt Q16665). The experiment is described as follows: ATG_HIF1a_CIS: Attagene CIS-FACTORIAL HepG2 Assay for human Hypoxia Inducible Factor 1 (HIF1A) (AID 2282951). The following applies: HepG2 Attagene cis-factorial HIF1a reporter transcription; actives raise or lower the signal. In outline:
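In this multiplexed cell assay, HepG2 cells bearing transfected cis reporters are dosed for 24 h and reporter mRNA is read by RT-PCR plus capillary electrophoresis; signal increases and decreases are both scored against DMSO.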

Experiment [8] addresses Hepatocyte nuclear factor 6 (Homo sapiens) (UniProt Q9UBC0). The experiment is described as follows: ATG_HNF6_CIS: Attagene CIS-FACTORIAL HepG2 Assay for human Hepatocyte Nuclear Factor 6 (HNF6) (AID 2282952). The note with it: HepG2 Attagene cis-factorial HNF6 reporter transcription; actives raise or lower the signal. In outline: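 Cells are HepG2 carrying transiently transfected cis-promoter reporter units. Treatment lasts 24 h, after which reporter transcripts are reverse-transcribed, amplified, FAM-labelled and sized by capillary electrophoresis. DMSO serves as baseline.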

In experiment [9] the target is Heat shock factor protein 1 (Homo sapiens) (UniProt Q00613). Briefly: ATG_HSE_CIS: Attagene CIS-FACTORIAL HepG2 Assay for human Heat Shock Transcription Factor 1 (HSE) (AID 2282953). The following applies: HepG2 HSE cis-reporter, Attagene RNA transcription; actives raise or lower the signal. In outline:
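After a 24 h incubation with test chemical, transfected HepG2 cells were harvested for RNA; reporter transcripts were measured by RT-PCR and capillary electrophoresis. Values reflect gain or loss of signal relative to DMSO.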

A short description of experiment [10]: ATG_MRE_CIS: Attagene CIS-FACTORIAL HepG2 Assay for human Metal Responsive Element (MRE) (AID 2282954). The note with it: HepG2 MRE cis-reporter transcription, Attagene multiplex; actives raise or lower the signal. In outline: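 Transient MRTU transfection of HepG2 (FuGene 6); 24 h dosing; total RNA → oligo(dT) RT, PCR, 6-FAM primer extension, HpaI cut, CE. Bidirectional fit vs DMSO.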

Experiment [11] can be described thus: ATG_PBREM_CIS: Attagene CIS-FACTORIAL HepG2 Assay for human Phenobarbital-responsive Enhancer Module (PBREM) (AID 2282955). The following applies: HepG2 PBREM cis-reporter, Attagene multiplexed transcription; actives raise or lower the signal. In outline:
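After a 24 h incubation with test chemical, transfected HepG2 cells yield total RNA; reporter-specific RT-PCR products are fluorescently labelled, HpaI-digested and resolved by capillary electrophoresis against ROX size standards.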

Experiment [12] deals with Paired box protein Pax-6 (Homo sapiens) (UniProt P26367). The experiment is described as follows: ATG_Pax6_CIS: Attagene CIS-FACTORIAL HepG2 Assay for human Paired Box 6 (PAX6) (AID 2282956). The note with it: HepG2 CIS-FACTORIAL PAX6 reporter transcription, RNA readout; actives raise or lower the signal. In outline: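 Multiplexed cis-reporter HepG2 system; 24 h treatment; reporter mRNA read by RT-PCR/CE fluorescence; bidirectional fit vs DMSO.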

Experiment [13] can be described thus: ATG_PXRE_CIS: Attagene CIS-FACTORIAL HepG2 Assay for human Pregnane X Receptor Element (PXRE) (AID 2282957). The following applies: HepG2 Attagene CIS-FACTORIAL PXRE reporter, mRNA; actives raise or lower the signal. In outline:
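Multiplexed cis-reporter assay in transiently transfected human HepG2 cells; 24 h chemical exposure. Reporter transcripts quantified by RT-PCR with fluorescent labeling and capillary electrophoresis.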

Experiment [14] in a line: ATG_PPRE_CIS: Attagene CIS-FACTORIAL HepG2 Assay for human Peroxisome Proliferator-activated Response Element (PPRE) (AID 2282958). The following applies: HepG2 PPRE cis-element reporter, Attagene transcription factor profiling; actives raise or lower the signal. In outline:
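Multiplexed reporter transcription units under cis-regulatory promoters were transfected into HepG2 cells to capture endogenous factor activity. A 24 h incubation preceded RNA isolation and fluorescent RT-PCR fragment analysis.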

The nature of experiment [15]: ATG_RORE_CIS: Attagene CIS-FACTORIAL HepG2 Assay for human RAR-related Orphan Receptor Element (RORE) (AID 2282959). The following applies: HepG2 Attagene cis-factorial RORE reporter, mRNA; actives raise or lower the signal. In outline: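 Fluorescence intensity of reporter-specific cDNA fragments, separated by capillary electrophoresis, gives the signal. Source: HepG2 liver cells transiently transfected with cis-element reporters and exposed 24 h; DMSO-normalized bidirectional fit.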

Experiment [16] can be described thus: ATG_Sox_CIS: Attagene CIS-FACTORIAL HepG2 Assay for human SRY-box transcription factor (SOX) (AID 2282960). The note with it: HepG2 Attagene cis-factorial SOX reporter, mRNA; actives raise or lower the signal. In outline: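 After 24 h of chemical treatment, transfected HepG2 reporter cells are lysed for total RNA. Transcript levels come from RT-PCR with labelled primer extension and capillary electrophoresis, analysed bidirectionally versus DMSO.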

Experiment [17] concerns the target Transcription factor Sp1 (Homo sapiens) (UniProt P08047). The experiment is described as follows: ATG_Sp1_CIS: Attagene CIS-FACTORIAL HepG2 Assay for human Specificity Protein 1 (Sp1) (AID 2282961). The note with it: HepG2 Sp1 cis-reporter transcription, actives raise or lower the signal. In outline:
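Sp1-driven reporter mRNA, read as capillary electrophoresis fluorescence after RT-PCR, in transiently transfected HepG2 cells dosed for 24 h; signal change in either direction relative to DMSO.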

A short description of experiment [18]: ATG_SREBP_CIS: Attagene CIS-FACTORIAL HepG2 Assay for human Sterol Regulatory Element Binding (SREBP) (AID 2282962). The following applies: HepG2 Attagene cis-factorial SREBP reporter, mRNA; actives raise or lower the signal. In outline: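 mRNA induction of transfected cis-promoter reporters in HepG2 cells, 24 h post-dose. Detection: RT-PCR with 6-FAM-labelled products, HpaI digest, capillary electrophoresis. DMSO served as negative control and baseline.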

The target in experiment [19] is Signal transducer and activator of transcription 3 (Homo sapiens) (UniProt P40763). Briefly: ATG_STAT3_CIS: Attagene CIS-FACTORIAL HepG2 Assay for human Signal Transducer and Activator of Transcription 3 (STAT3) (AID 2282963). The following applies: HepG2, Attagene cis-factorial STAT3 reporter transcription; actives raise or lower the signal. In outline:
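Endogenous STAT3-responsive cis-element activity was read in transiently transfected HepG2 cells after 24 h treatment. Reporter transcripts were quantified via RT-PCR and capillary electrophoresis, with DMSO as negative control and bidirectional curve fitting.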

Experiment [20] in a line: ATG_TA_CIS: Attagene CIS-FACTORIAL HepG2 Assay for human TA Basal Promoter (AID 2282964). The following applies: HepG2 Attagene CIS-factorial TA basal promoter reporter; actives raise or lower the signal. In outline: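 Multiplexed mRNA reporter assay, HepG2, 24 h. Reporter cDNA amplified, 6-FAM primer-extended, HpaI-cut, CE-sized; DMSO = negative control and baseline.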

Activity calls are given as the source filed them. The calls were made as follows: active = hit-call score of the fitted dose curve at least 0.9, where 1 is the maximum; inactive = score below 0.9.

Sequence of Hepatocyte nuclear factor 6 (Homo sapiens) (Q9UBC0 whole entry, looked up): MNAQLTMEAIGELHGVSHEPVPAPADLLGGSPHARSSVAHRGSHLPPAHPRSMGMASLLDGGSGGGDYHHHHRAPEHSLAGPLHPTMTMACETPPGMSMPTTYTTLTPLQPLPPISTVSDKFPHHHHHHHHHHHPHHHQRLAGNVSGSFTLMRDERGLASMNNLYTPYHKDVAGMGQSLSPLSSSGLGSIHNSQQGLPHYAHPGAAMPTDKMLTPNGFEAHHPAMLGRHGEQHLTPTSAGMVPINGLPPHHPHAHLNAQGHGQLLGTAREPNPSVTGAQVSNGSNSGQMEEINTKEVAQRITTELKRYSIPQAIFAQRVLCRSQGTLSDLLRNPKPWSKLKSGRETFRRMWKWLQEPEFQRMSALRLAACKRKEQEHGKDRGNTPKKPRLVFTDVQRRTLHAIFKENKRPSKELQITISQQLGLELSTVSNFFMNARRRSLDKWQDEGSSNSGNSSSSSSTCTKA
Sequence of Bile acid receptor (Homo sapiens) (Q96RI1 whole entry, looked up, the tested form may be a part): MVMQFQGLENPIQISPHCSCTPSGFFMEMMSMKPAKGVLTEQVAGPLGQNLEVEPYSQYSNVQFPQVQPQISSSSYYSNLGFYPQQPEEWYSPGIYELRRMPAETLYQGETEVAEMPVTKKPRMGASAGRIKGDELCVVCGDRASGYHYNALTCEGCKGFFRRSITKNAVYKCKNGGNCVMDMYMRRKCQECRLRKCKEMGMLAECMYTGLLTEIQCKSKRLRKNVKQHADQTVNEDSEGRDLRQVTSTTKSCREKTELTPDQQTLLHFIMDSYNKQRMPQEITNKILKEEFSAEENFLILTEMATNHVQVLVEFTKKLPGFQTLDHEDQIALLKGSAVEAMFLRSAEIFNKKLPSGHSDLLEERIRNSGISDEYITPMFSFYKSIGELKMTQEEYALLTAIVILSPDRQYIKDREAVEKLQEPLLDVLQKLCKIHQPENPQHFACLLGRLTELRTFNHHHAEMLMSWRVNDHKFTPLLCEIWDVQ
Sequence of Paired box protein Pax-6 (Homo sapiens) (P26367 whole entry, looked up): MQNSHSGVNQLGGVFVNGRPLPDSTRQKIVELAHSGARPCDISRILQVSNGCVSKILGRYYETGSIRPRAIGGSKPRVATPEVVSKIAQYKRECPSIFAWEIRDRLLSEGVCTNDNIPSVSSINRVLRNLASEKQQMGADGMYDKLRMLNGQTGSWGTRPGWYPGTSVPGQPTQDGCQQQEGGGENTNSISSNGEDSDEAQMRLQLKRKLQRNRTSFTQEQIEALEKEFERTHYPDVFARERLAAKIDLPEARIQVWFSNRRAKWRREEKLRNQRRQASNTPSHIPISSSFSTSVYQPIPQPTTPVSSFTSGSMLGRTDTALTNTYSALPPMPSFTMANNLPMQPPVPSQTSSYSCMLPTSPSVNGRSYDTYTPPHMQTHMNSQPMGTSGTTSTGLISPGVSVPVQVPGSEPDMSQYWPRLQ
Sequence of Hypoxia-inducible factor 1-alpha (Homo sapiens) (Q16665 whole entry, looked up): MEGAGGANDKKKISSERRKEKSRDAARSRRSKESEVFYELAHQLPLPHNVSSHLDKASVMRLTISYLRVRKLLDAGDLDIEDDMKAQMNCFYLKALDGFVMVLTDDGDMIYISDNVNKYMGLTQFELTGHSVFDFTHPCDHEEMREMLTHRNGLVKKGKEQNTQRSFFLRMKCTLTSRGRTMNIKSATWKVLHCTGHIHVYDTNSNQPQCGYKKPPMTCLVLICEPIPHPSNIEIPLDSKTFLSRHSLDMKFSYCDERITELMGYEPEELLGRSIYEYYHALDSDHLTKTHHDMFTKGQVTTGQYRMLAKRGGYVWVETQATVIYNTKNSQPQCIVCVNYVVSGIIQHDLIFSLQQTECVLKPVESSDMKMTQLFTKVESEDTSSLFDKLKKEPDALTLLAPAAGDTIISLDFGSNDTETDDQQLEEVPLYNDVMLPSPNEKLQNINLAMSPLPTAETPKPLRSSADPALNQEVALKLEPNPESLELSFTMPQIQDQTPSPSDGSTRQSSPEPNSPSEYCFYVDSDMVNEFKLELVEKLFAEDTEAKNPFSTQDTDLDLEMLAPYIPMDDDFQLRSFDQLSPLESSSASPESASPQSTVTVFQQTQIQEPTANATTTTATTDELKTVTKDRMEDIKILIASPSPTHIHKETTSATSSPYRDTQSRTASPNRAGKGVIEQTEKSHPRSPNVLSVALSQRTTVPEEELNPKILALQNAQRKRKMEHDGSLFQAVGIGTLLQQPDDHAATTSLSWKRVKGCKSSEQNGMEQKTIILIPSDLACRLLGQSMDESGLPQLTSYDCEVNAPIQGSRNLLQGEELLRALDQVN
Sequence of Transcription factor Sp1 (Homo sapiens) (P08047 whole entry, looked up): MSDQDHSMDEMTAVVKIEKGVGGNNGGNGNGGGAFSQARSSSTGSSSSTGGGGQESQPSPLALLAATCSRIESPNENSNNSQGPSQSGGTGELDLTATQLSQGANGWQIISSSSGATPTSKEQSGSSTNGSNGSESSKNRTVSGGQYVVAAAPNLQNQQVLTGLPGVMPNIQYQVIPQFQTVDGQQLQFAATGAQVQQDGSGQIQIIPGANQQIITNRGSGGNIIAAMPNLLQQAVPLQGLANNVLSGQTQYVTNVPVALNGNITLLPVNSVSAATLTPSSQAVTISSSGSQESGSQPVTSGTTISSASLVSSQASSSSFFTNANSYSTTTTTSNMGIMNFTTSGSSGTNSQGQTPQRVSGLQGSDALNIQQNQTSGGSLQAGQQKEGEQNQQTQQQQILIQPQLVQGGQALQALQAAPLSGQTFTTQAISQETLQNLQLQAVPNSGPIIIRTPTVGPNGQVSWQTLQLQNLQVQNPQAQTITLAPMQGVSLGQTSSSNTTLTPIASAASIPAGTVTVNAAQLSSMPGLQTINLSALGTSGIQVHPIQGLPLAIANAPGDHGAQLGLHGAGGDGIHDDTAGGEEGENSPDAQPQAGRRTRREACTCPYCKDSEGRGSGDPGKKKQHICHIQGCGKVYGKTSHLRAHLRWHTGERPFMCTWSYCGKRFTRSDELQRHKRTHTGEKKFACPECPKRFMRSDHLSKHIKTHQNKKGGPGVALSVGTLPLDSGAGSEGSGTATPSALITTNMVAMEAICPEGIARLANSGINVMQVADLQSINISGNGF
Sequence of Signal transducer and activator of transcription 3 (Homo sapiens) (P40763 whole entry, looked up): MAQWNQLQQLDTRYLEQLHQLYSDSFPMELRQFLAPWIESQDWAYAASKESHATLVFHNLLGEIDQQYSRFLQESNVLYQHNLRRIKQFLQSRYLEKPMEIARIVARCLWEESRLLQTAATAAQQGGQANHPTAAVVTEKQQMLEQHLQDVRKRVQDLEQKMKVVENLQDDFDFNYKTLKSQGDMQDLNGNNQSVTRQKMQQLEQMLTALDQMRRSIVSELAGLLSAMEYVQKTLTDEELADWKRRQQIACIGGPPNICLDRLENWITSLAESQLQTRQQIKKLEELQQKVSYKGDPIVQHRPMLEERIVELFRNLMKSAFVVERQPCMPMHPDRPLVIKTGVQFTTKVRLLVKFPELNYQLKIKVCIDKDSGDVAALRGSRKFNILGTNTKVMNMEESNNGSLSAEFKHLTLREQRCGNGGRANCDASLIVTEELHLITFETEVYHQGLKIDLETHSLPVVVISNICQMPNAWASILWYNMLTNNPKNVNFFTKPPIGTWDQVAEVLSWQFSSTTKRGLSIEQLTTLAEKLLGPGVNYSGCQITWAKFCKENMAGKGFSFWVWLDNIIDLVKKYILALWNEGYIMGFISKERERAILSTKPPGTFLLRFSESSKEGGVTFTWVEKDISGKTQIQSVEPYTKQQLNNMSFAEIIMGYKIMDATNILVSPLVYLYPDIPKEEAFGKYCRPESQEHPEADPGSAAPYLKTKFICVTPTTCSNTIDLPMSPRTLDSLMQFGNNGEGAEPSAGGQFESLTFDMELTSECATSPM
Sequence of Heat shock factor protein 1 (Homo sapiens) (Q00613 whole entry, looked up): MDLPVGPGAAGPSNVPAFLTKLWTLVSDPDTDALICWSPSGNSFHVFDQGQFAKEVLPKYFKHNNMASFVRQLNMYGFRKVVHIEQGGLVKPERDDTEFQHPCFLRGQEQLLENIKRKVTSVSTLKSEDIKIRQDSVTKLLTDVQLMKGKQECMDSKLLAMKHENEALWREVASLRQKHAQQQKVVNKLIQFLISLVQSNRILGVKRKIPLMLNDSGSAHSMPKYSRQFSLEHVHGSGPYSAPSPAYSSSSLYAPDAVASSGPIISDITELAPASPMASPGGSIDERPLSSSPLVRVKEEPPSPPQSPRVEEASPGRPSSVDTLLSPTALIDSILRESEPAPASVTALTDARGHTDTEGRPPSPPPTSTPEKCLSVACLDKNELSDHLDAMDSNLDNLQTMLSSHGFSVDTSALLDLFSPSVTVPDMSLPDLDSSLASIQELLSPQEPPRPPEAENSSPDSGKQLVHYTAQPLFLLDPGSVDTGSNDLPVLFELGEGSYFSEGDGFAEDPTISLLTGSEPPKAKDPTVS

For the molecule `O=S(=O)(O)CCC(F)(F)C(F)(F)C(F)(F)C(F)(F)C(F)(F)C(F)(F)C(F)(F)C(F)(F)F`, the call in experiment [1], in experiment [3], in experiment [4], in experiment [5], in [6] and in experiment [7] was inactive. The molecule was classed as inactive in experiment [8], in experiment [9], in [10], in experiment [11], in [12] and in [13]. For the same molecule, the result in experiment [14], in experiment [15], in [16], in [17], in experiment [18] and in experiment [19] was inactive. For the same molecule, the AC50 (as a rule, the concentration giving half of the maximal activity seen) in experiment [2] was 39.9 µM (active).

On to `C[C@]12CC[C@H]3C(=CCc4cc(O)ccc43)[C@@H]1CCC2=O`, for which the molecule was classed as inactive in experiment [1], in experiment [2], in experiment [3], in experiment [4], in experiment [5] and in experiment [6]. Further, the molecule was classed as inactive in experiment [7], in experiment [8], in experiment [9], in experiment [10], in experiment [11] and in [12]. Further, the molecule was classed as inactive in experiment [14], in experiment [15], in experiment [16], in experiment [17], in experiment [18] and in [20]. In addition, in experiment [13], the AC50 was 26.6 µM (active).

With `NCC(F)(F)C(F)(F)C(F)(F)C(F)(F)C(F)(F)C(F)(F)F`, the molecule was called inactive in experiment [1], in [2], in experiment [3], in experiment [4], in experiment [5] and in [6]. The call in [7], in [8], in experiment [9], in [10], in [11] and in experiment [12] was inactive. Moreover, the outcome in experiment [13], in experiment [14], in experiment [15], in [16], in experiment [17] and in experiment [18] was inactive. The result in [19] and in experiment [20] was inactive.

As for `C=CC(=O)OCC(F)(F)C(F)(F)C(F)(F)COC(=O)C=C`, the molecule was classed as inactive in [1], in experiment [2], in experiment [3], in experiment [5], in experiment [6] and in [7]. Also, the molecule was classed as inactive in experiment [8], in [9], in experiment [11], in experiment [13], in experiment [14] and in experiment [15]. Besides, the call in experiment [18] and in [19] was inactive. The AC50 in experiment [4] was 35.9 µM (active); in [10] it was 33.2 µM (active); in experiment [12], 50 µM (active); in experiment [16], 29.1 µM (active); in experiment [17] it was 26.4 µM (active).
